Screening results from PubChem.
Pf growth 96h = P. falciparum growth inhibition at 96 hour, primary screen for plastid delayed-death inhibitors; P. falciparum luciferase reporter growth, 96 h; 320,000 compounds, 6.9% hits; Potency, µM (series often up to 28.7 µM), without a hit: top-dose activity change, negative = inhibition, usual class: inhibitors; AID 504834; also: potency is read from the fitted curve at half-maximal effect; % is scaled to controls: 0 for no effect and ±100 for the full control effect
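96 h incubation, 37 C, 5% CO2, of luciferase-reporter P. falciparum-infected RBCs (2% hematocrit, 0.05% parasitemia final) with test compounds; endpoint luminescence.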
Sm TGR inh = inhibitors of Schistosoma mansoni thioredoxin glutathione reductase. purified TGR, DTNB reduction, TNB absorbance 405 nm. Potency, µM (doses to about 114 µM), without a hit: top-dose activity change, negative = inhibition, usual class: inhibitors. 360,000 compounds, 3% hits; also: potency is read from the fitted curve at half-maximal effect; % is scaled to controls: 0 for no effect and ±100 for the full control effect; nearly all actives have a fitted effect of over 60% in size
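Kinetic colorimetric format: TGR-catalysed, NADPH-driven DTNB reduction monitored via TNB absorbance. Enzyme dispensed at 20 nM; compound exposure 15 min at room temperature before reaction start.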
Pf growth 48h = inhibits P. falciparum growth in the first generation, 48 h. P. falciparum luciferase growth in erythrocytes, 48 h. Potency, µM (highest dose often 28.7 µM), for the others: top-dose activity change, negative = inhibition, hits mostly inhibitors. 310,000 compounds, 5.9% hits. AID 504832; also: potency is read from the fitted curve at half-maximal effect; % is scaled to controls: 0 for no effect and ±100 for the full control effect
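In quantitative HTS format, infected erythrocytes bearing luciferase-reporter parasites were treated for a single generation at 37 C. Luminescence after adding detection reagent served as the growth measure.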
Cycloheximide cs = counter-screen hit for Shiga toxin inhibitors, cycloheximide; cell reporter, cycloheximide protein synthesis inhibition counterscreen; max response, %; 300,000 compounds, 12% hits; in the data active = max response mostly above about 13%, no sharp cut-off; inactive = mostly below about 14%; also: read at 38.3 µM for the half of the compounds with a filed dose; 0% is about no effect
NS1 function inh = blocks influenza NS1 protein function; Potency, µM (series often up to 46.1 µM), for inactives: at the top dose activity, positive = more growth; 270,000 compounds, 0.4% hits; calls by dose curve; also: potency is read from the fitted curve at half-maximal effect; actives are rising curves; nearly all actives have a fitted effect of over 50% in size
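OD600 was taken as the measure of yeast growth restored by compound in an NS1-expressing S. cerevisiae strain. Cells had been washed out of glucose medium and diluted 1:100 into galactose -URA medium, pH 6.0.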
Shiga toxin inh = Shiga toxin inhibition; inhibition, % at 38.7 µM; Vero cells, Shiga toxin protein synthesis inhibition reporter; 290,000 compounds, 9.2% hits; in the data active = inhibition mostly above about 28%, no sharp cut-off; inactive = mostly below about 43%; also: 0% is about no effect
* = called active by the depositor; u = inconclusive; x = not tested or not shown; [ ] = another dose, or the depositor's remark. In the library only some 21% were active in any assay of this set; here they are far more common. Unless noted, calls follow the shape of the dose curve; as a rule, active = well fitted curve in the direction sought with a large enough effect; inconclusive = small, poorly fitted or top-dose-only effect, or another doubt; inactive = no such curve, though single readings can be large; an effect the other way counts as inactive or inconclusive.

SMILES	Pf growth 96h	Sm TGR inh	Pf growth 48h	Cycloheximide cs	NS1 function inh	Shiga toxin inh
CN1C[C@@H]2C(c3ccc(Cl)nc3)C3(c4cccnc4)CC2(C3)[C@H]1c1ccccc1 (some centres undefined)	10µM*	u	10µM*	9	-1%	-1
Nc1nc(Nc2cccc(F)c2)nc(NCc2ccco2)c1[N+](=O)[O-]	u	7%	-29%	13*	-3%	36
COc1ccc(C2C(C(=O)Nc3cccnc3)=C(C)Nc3nc(-c4cccs4)nn32)cc1 (centres undefined)	u	-5%	12µM*	-2	16%	3
O=C(N/N=C/c1cccc(F)c1)c1cc(-c2ccco2)nc2ccccc12	141%	u	59%	71*	-1%	86*
CCOC(=O)Cc1c(C)nc2cc(-c3ccc(C(C)(C)C)cc3)[nH]n2c1=O	x	1%	16%	10	4%	2
CC(C)(C)C(=O)NC(=S)NCCc1ccccc1	-3%	20µM*	45%	39*	-46%	90*
Cc1ccc2cccc(Oc3ncnc4scc(-c5ccc(Cl)cc5)c34)c2n1	10µM*	1%	u	-4	11%	-11
COc1ccc2c(c1)c(=O)c(S(=O)(=O)c1ccc(C)c(C)c1)cn2CC(=O)Nc1ccccc1	x	0%	x	x	x	x
CC1CC1c1ccc(/C=C(\C#N)C(=O)Nc2ccccc2Cl)o1 (centres undefined)	48%	-5%	51%	52*	-15%	30*
CSCC[C@H](N)C(=O)N[C@@H](CCCN=C(N)N)C(=O)N[C@@H](Cc1ccccc1)C(=O)N[C@@H](Cc1ccccc1)C(=O)N[C@H](C(=O)O)C(C)C	x	x	x	-9	x	-10
N#Cc1ccc(-c2ccc(OCC(O)Cn3nnc4ccccc43)cc2)cc1 (centres undefined)	u	5%	u	2	-192%	-2
Cc1cc2cc(CN(Cc3ccco3)S(=O)(=O)c3c(C)ccc4nsnc34)c(=O)[nH]c2cc1C	87%	45µM*	u	-2	6%	-10
CCOC(=O)CNc1c(-c2ccccc2)nc2ccc(Cl)cn12	93%	4%	40%	7	-37%	25
CCn1c(CN2CCOCC2)nc2cc(NC(=O)c3cccc([N+](=O)[O-])c3)ccc21	x	1%	x	x	x	x
COc1ccc(-c2c(C)nn3c(N4CCC5(CC4)OCCO5)cc(C)nc23)cc1OC	-1%	-1%	12µM*	2	-16%	-4
Cc1ccc(C)c(N(C)C(=O)c2cc3c(s2)-c2ccccc2OC3)c1	x	-6%	x	x	x	x
C[N+](C)(N)CCC[N+](C)(C)N	x	x	x	x	-2%	x
Cc1cccc(NC(=O)CCS(=O)(=O)c2ccccc2)n1	39%	-10%	29%	24	6%	54*
CCn1c(CC(=O)Nc2ccc(F)cc2)nnc1SCC(=O)Nc1nncs1	4%	9%	2%	-4	2%	-14
O=C(CCC(=O)Nc1cccc(Cl)c1)N/N=C/c1cc([N+](=O)[O-])ccc1O	60%	6%	u	1	x	17
O=C(Nc1ccccc1C(=O)OCC(=O)N1CCc2ccccc2C1)c1ccco1	-5%	-33%	u	42*	-87%	73*
CCN(CC)S(=O)(=O)c1ccc(Cl)c(NC(=S)NC(=O)C2CCCC2)c1	u	-26%	13µM*	x	x	x
CC(C)(C)c1ccc(OCCC(=O)Nc2cccc(S(=O)(=O)NC3=NCCCCC3)c2)cc1	u	3%	12µM*	x	x	x
CC(=O)c1nc2ccccc2n1S(=O)(=O)c1ccc(Cl)cc1	12µM*	0%	6%	-2	2%	-4
COc1cc(OC)cc(C(=O)NC(=S)NCCc2ccccc2)c1	-19%	10µM*	-10%	14*	19%	47
SMILES	Pf growth 96h	Sm TGR inh	Pf growth 48h	Cycloheximide cs	NS1 function inh	Shiga toxin inh
COc1cc(Br)ccc1C1C(C(=O)Nc2ccc(C)cc2C)=C(C)Nc2nnnn21 (centres undefined)	x	4%	x	x	x	x
COc1ccc(C(=O)NNC(=O)c2ccc(C)cc2)cc1S(=O)(=O)N1CCCC1	42%	-1%	12%	-8	x	19
CCCCCCn1c(COc2ccccc2F)nnc1SCC(=O)N1c2ccccc2NC(=O)C1(C)C	8.3µM*	2%	13µM*	-2	u	-29
CCCCCn1c(NC(=O)c2ccco2)c(S(=O)(=O)c2ccc(C)cc2)c2nc3ccccc3nc21	u	u	5.2µM*	5	18%	2
CCc1cccc(NC(=O)CN(c2ccc(C)cc2)S(=O)(=O)c2c(C)noc2C)c1	u	5%	u	-5	6%	-10
COc1ccc(CCC(C)N2CCC(Oc3ccc(C(=O)N4CCCC4)cc3)CC2)cc1 (centres undefined)	u	28µM*	12µM*	8	u	-31
Cc1cc(NC(=O)C2CC2)ccc1NC(=O)c1cccs1	94%	17%	2%	10	-1%	21
CC(=O)N1CCc2cc(C(=O)CN3CCCCC3)ccc21	u	u	x	0	3%	1
O=[N+]([O-])c1ccc2nc(-c3ccccc3)[nH]c2c1	u	0%	118%	42*	-21%	25
O=C(COc1ccc2ccccc2c1)NNC(=O)C(=O)Nc1ccccc1	-13%	3%	22%	-3	5%	25
O=C(CN(C(=O)CSc1nc2ccccc2o1)c1cccc(F)c1)NC1CCCCC1	u	8%	u	8	13%	19
Cc1cccc(-c2cc(C(=O)Nc3ccc4c(c3)OCCO4)c3ccccc3n2)c1	12µM*	9%	u	32*	13%	96*
CCc1ccc(NCc2nc(-c3ccccc3)no2)cc1	16%	5%	41%	31*	-49%	47*
C(=C\c1nnc2c3ccccc3ncn12)/c1ccccc1	166%	-5%	129%	51*	-45%	61*
N/C(=N\OC(=O)COc1ccc(Cl)cc1Br)c1cccnc1	u	2%	322%	31*	x	113*
COc1ccccc1OCCC(=O)OCC(=O)Nc1ccc(Br)cc1F	25%	-16%	14%	-2	x	17
COc1cc2c(cc1NC(=O)c1ccco1)CCCC2	x	-8%	x	52*	-72%	57*
O=C(Cn1c(=O)[nH]c2ccccc2c1=O)Nc1ccc2c(c1)OCO2	22%	6%	14%	10	-3%	21
CCOc1ccccc1CNC(=O)c1cc(-c2ccc(Cl)s2)nc2ccccc12	x	-2%	x	x	x	x
CC(=O)NS(=O)(=O)c1cccnc1Nc1ccc(Cl)c(Cl)c1	x	-21%	21%	7	-2%	-14
COc1ccccc1NS(=O)(=O)c1ccc(NC(=O)CCNC(=O)c2ccco2)cc1	8.3µM*	-15%	u	-1	0%	4
N#CC1=C(N)Oc2cc(O)ccc2C1c1cccnc1 (centres undefined)	-9%	-13%	6%	-3	x	0
O=Cc1c(-c2ccccc2)nc2ccccn12	13µM*	7%	-2%	11	-2%	21
